Assay results as given in PubChem BioAssay (NCI).
About 83,000 compounds went through this panel and 20% of them were active in at least one assay; those are over-represented in the sample as a whole.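 96-well plates, one dose, 48 hours. Percent growth reported; active if below 10.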 Unmarked numbers belong to inactive results. Activity calls are given as the source filed them.

Tests used:
Experiment in all cases: NCI-60 one-dose screen, 48 h (100 = growth as untreated, 0 = no growth, -100 = all killed)
Settings in all cases: 10 µM unless noted
T-47D breast = tested on: T-47D breast
BT-549 breast = tested on: BT-549 breast
MDA-MB-435 melanoma = tested on: MDA-MB-435 melanoma
SW-620 colon = tested on: SW-620 colon
MCF7 breast = tested on: MCF7 breast
HCT-116 colon = tested on: HCT-116 colon
HCC-2998 colon = tested on: HCC-2998 colon
KM12 colon = tested on: KM12 colon

SMILES	growth (T-47D breast)	growth (BT-549 breast)	growth (MDA-MB-435 melanoma)	growth (SW-620 colon)	growth (MCF7 breast)	growth (HCT-116 colon)	growth (HCC-2998 colon)	growth (KM12 colon)
CN1C(=C2C(=O)OC(C)(C)OC2=O)CCC1C(=O)NCc1ccc(Cl)cc1Cl (stereo unspecified)	97.4%	107%	109%	104%	98.3%	88.3%	96.5%	98.5%
COc1ccc2c(c1)c(-c1nn3cc(-c4cccs4)nc3s1)cn2C	43.6%	101%	87.6%	82.3%	60.4%	82.8%	98.9%	70.4%
COc1ccc2c(c1)/C(=C/c1sc(=S)n(Cc3ccco3)c1O)C=N2	45.3%	7.24% (active)	-32.7% (active)	28.1%	21.8%	11.9%	44.7%	23.9%
CS(=O)(=O)Nc1cc(-c2ccc3ncnc(Nc4cccc(Cl)c4F)c3c2)cnc1Cl	-4.02% (active)	17.9%	46.2%	46.3%	11%	46.7%	45.3%	69.3%
Nc1nn(C(=O)Nc2ccc(Cc3ccccc3)cc2)c2ccc(Cl)cc12	41.4%	55.9%	53.3%	81.8%	20.7%	42.5%	2.27% (active)	66.2%
Fc1cc2c(cc1Cl)N(c1ncnc3ccc(-c4cnc5cnccn45)cc13)CC2	74.9%	83.7%	101%	101%	75.8%	83.5%	90.6%	98.1%
CC(=O)O.CN1[CH-]N(Cc2ccc(C#N)cc2)c2ccccc21.[Ag+]	69.7%	102%	106%	57.9%	97%	105%	113%	86.9%
CCCCNC(=O)Oc1ccc(/C(=C(\C)c2ccc(Cl)cc2)c2ccc(OCCN3CCCCC3)cc2)cc1	47%	86.5%	74.2%	83.6%	32.3%	53.6%	87.8%	67.1%
Cc1ccc(C(=O)N/N=C/c2cccc([N+](=O)[O-])c2)cn1	93.1%	122%	100%	103%	101%	105%	107%	107%
O=C(CS(=O)c1oc(-c2cccs2)nc1S(=O)(=O)c1ccc(Br)cc1)c1ccccc1 (stereo unspecified)	82%	97%	95%	97.7%	96.9%	86.2%	98.6%	102%
Nc1cc2c(cc1Br)-c1cc(Cl)ccc1C2=O	91.7%	121%	117%	109%	57.9%	96.1%	114%	98.6%
COC(=O)C(Cc1ccccc1)NC(=O)NC(=O)NC(=O)CI (stereo unspecified)	59.3%	79%	24.4%	-28.4% (active)	41.3%	94.5%	95.9%	96.7%
COc1ccc(-c2nc(NCCO)[nH]c(=O)c2C#N)cc1	82.8%	103%	103%	106%	91.9%	102%	103%	95.8%
NCCCNc1nc2ccccc2c2c(=O)c3cc(OC(F)(F)F)ccc3sc12	-9.69% (active)	93.1%	-79.2% (active)	-75.8% (active)	-70.1% (active)	-83.4% (active)	-88.1% (active)	-89.3% (active)
COc1ccc(N)c(N)c1	92.6%	88%	101%	109%	60.2%	96.1%	92.7%	101%
CCCCn1c(=O)c(-c2cc(-c3ccc(Cl)cc3)nc(-c3ccc(Cl)cc3)c2)cc2cc(Cl)ccc21	103%	106%	103%	99.7%	98.4%	106%	102%	102%

SMILES	growth (T-47D breast)	growth (BT-549 breast)	growth (MDA-MB-435 melanoma)	growth (SW-620 colon)	growth (MCF7 breast)	growth (HCT-116 colon)	growth (HCC-2998 colon)	growth (KM12 colon)
Cc1ccc(-c2nc(N3CCN(CC(=O)Nc4ccc(Cl)cc4)CC3)c3ccccc3n2)cc1	80.2%	102%	96.4%	97.5%	77.5%	89.9%	82.4%	92.4%
CC(=O)Oc1ccccc1C(=O)N=C1[Se]CCCN1C(=O)c1ccccc1OC(C)=O	85.2%	-97.2% (active)	-18.9% (active)	88.4%	15.7%	-8.29% (active)	104%	30.5%
COc1nc2ccc(C)cc2cc1-c1nc2c(cnn2-c2ccccc2)c(=O)[nH]1	81.9%	89.6%	8.39% (active)	58.5%	50.6%	67.2%	96.3%	70.6%
CCCCOc1ccc(/C=N/NC(N)=S)cc1	23.8%	73.6%	85.5%	73.3%	61.7%	67.8%	79.7%	69.2%
COc1ccc2nc(NCCCNCCO)c3sc4ccc(F)cc4c(=O)c3c2c1	72.2%	91.6%	-69% (active)	-66.4% (active)	17.8%	-67.2% (active)	-82.9% (active)	-58.7% (active)
NCCCNc1nc2ccccc2c2c(=O)c3cc(F)cc(Cl)c3sc12	88.4%	104%	26%	-49.3% (active)	68.3%	-60.2% (active)	84.3%	72.7%
COc1c(B(O)O)cc(C)cc1-c1nc2ccc3[nH]ncc3c2c2c1CCCC2	78.5%	24.2%	22.5%	8.73% (active)	54.6%	21.3%	62.9%	30.6%
Brc1c[n+](Cc2ccc3ccccc3c2)cn1Cc1ccc2ccccc2c1	6.91% (active)	-12.1% (active)	-32.1% (active)	37.7%	14.3%	17%	-28.5% (active)	-73.5% (active)
CN1C(=O)CNC(=O)[C@H](NC(=O)c2nc3ccccc3cc2O)CSSC[C@H]1C(=O)NCCCc1nc2ccccc2cc1O	78%	75.8%	44%	48.2%	55.1%	70%	74.7%	27%
C=C1C(=O)O[C@H]2[C@H]1CC/C(COC(=O)C(C)c1ccc(CC(C)C)cc1)=C\CC[C@@]1(C)O[C@@H]21 (stereo partly specified)	-35% (active)	-1.34% (active)	-11.7% (active)	-60.1% (active)	9.15% (active)	-73.7% (active)	72.2%	31.8%
NCCNc1nc2ccccc2c2c(=O)c3cccc(F)c3sc12	70.7%	98.5%	58.5%	17.7%	45.1%	15.1%	15.5%	34.3%
COc1ccc2cc(C(C)C(=O)Nc3ccc(-c4n[nH]c(=S)n4C4CCCCC4)cc3)ccc2c1 (stereo unspecified)	69.7%	90.9%	62.4%	92.2%	48.3%	48.6%	70.5%	55.9%
Cc1cc(=O)oc2cc(OC(=O)CN3CCN(C)CC3)ccc12	102%	114%	100%	96.2%	93.1%	95.8%	108%	99.5%
COc1ccc2c(c1)c(-c1ccc(-c3cn(C)c4ccc(OC)cc34)o1)cn2C	-14% (active)	1.95% (active)	89.5%	38%	65.4%	68.6%	30.1%	22.7%
CN1CCN(c2ccc(-c3ccc4ncc(C#N)c(Nc5ccc(F)c(Cl)c5)c4c3)cn2)CC1	60.8%	60.3%	81.6%	53.4%	66.9%	32.8%	68.9%	80.7%
Brc1ccc2[nH]cc(-c3nc(-c4c[nH]c5ccncc45)cs3)c2c1	-48.3% (active)	87.8%	-90.8% (active)	-76.7% (active)	-63.3% (active)	-93.7% (active)	-79.3% (active)	-81.9% (active)
